Data: PubChem BioAssay AID720541 (National Center for Advancing Translational Sciences (NCATS), 2013)
“And” between values parts separate entries of the source, which are not always exact repeats. Equal values may be shown once. About 420 (32%) of roughly 1,300 compounds were called active. Another 32% or so got no clear call; they are omitted. Calls follow the shape of the dose curve; as a rule, active = well fitted inhibition curve with a large enough effect; inconclusive = small, poorly fitted or top-dose-only effect; inactive = no such curve, though single readings can be large or run the other way. This is one part of the list. Where a call stands in place of a potency, no number is given.

biological target: C-terminal-binding protein 1 (Homo sapiens) (UniProt Q13363); assay: qHTS for Inhibitors of the Phosphatase Activity of Eya2: Carboxyl-terminal binding protein (CtBP) Counterscreen for Cherry-picked Compounds; details: purified protein-protein binding, AlphaScreen, 3 h; series mostly up to 46.1 µM; also: nearly all actives have a fitted effect of over 65% in size
Summary of the method: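 AlphaScreen using 25 nM GST-E1A with 25 nM CtBP-6xHIS; compounds at 2.5 nM–46 uM final, 2 h at room temperature, then donor/acceptor beads (20 ug/mL) for 1 h in the dark. Signal normalized to E1A peptide inhibitor (maximum inhibition) and DMSO.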
Potency is read from the fitted curve at half-maximal effect.

Structure (SMILES) | Potency
O=S(=O)(Nc1nccs1)c1ccc(NCc2cc(Br)cc(Br)c2O)cc1 | 1.9 µM (active)
CC(=O)c1ccc(OC(=O)/C=C/c2ccccc2)cc1 | 0.536 µM (active)
O=C(O)c1ccccc1-c1ccccc1C(=O)Nc1ccc2c(c1)[nH]c(=O)c1ccccc12 | 7.57 µM (active)
C[C@@H](NC(=O)c1nc[nH]c1C(=O)N[C@@H](Cc1ccccc1)C(=O)OC(C)(C)C)c1ccccc1 | inactive
CC(C)C(=O)NC(c1ccc(Cl)cc1Cl)c1ccc2cccnc2c1O (stereo not drawn) | 5.36 µM (active)
CCN(CC)CCNC(=O)c1ccc(N)cc1 | inactive
O=c1[nH]c(/C=C\c2ccc(O)cc2)nc(O)c1[N+](=O)[O-] | inactive
Cc1cc(C)c(NC(=O)CSc2ccc(-c3ccccn3)nn2)c(C)c1 | 3.38 µM (active)
O=c1c2ccccc2oc2nc3n(c(=O)c12)CCCS3 | 12 µM (active)
COc1ccc(Nc2cc(C(=O)N3CCc4ccccc4C3)c3ccccc3n2)c(OC)c1 | inactive
Cc1ccc(NC(=O)c2ccc3c(c2)OCO3)cc1S(=O)(=O)N1CCOCC1 | 8.49 µM (active)
CC1Cc2ccccc2N1C(=O)C1CCCN1S(=O)(=O)c1ccc(Cl)cc1 (stereo not drawn) | inactive
Cc1onc(-c2ccccc2Cl)c1C(=O)N(Cc1ccc(N(C)C)cc1)C(C)C | inactive
COc1ccc2c(c1)sc1nc(=O)ccn12 | inactive
CCOC(=O)Cc1nnc(NC(=O)CSc2nnc3c4ccccc4n(C)c3n2)s1 | 15.1 µM (active)
COc1cc2c(cc1OC)C(c1ccc([N+](=O)[O-])cc1)NCC2 (stereo not drawn) | inactive
CCn1cc(C(=O)N[C@@H](C)C(=O)NCCCn2ccnc2)c(=O)c2cc3c(cc21)OCO3 | inactive
Cc1ccc(-c2n[nH]c(=O)c3ccccc23)cc1S(=O)(=O)Nc1ccccc1 | inactive
CC1(C)CC(=O)c2c(oc3ccc(NS(=O)(=O)c4cccc5cccnc45)cc23)C1 | inactive
CCS(=O)(=O)N1CCC(C(=O)Oc2ccc(Cl)cc2)CC1 | inactive
CCN(Cc1cccc(S(=O)(=O)O)c1)c1ccc(C(=C2C=CC(=[N+](CC)Cc3cccc(S(=O)(=O)O)c3)C=C2)c2ccc(O)cc2S(=O)(=O)O)cc1 | 12 µM (active)
O=C(O)c1cccc(N2C(=O)c3cccc(Oc4ccc(Cl)cc4)c3C2=O)c1 | inactive
c1ccc2cc(CSCc3nc4ccccc4[nH]3)ccc2c1 | inactive
Cc1csc(NC(=O)CSc2ccc(-c3ccccn3)nn2)n1 | 4.26 µM (active)
Cc1nnc(NC(=O)CSc2ccc3nnc(-c4ccccn4)n3n2)s1 | inactive

Structure (SMILES) | Potency
COc1cc(NC(=O)c2cccs2)c(OC)cc1NC(=O)Nc1ccc(F)cc1 | inactive
CC1(C)Nc2cccc3c(N=Nc4ccc(N=Nc5ccccc5)c5ccccc45)ccc(c23)N1 | 3.38 µM (active)
O=S(=O)(Nc1nnc(-c2ccccc2)s1)c1ccc(Cl)cc1 | 16.9 µM (active)
COc1cc(NC(=O)c2ccc(S(=O)(=O)N(C)c3ccccc3)cc2)cc(OC)c1 | inactive
COc1cccc2c1C(=O)/C(=C/c1ccc(N(C)C)cc1)C2 | 4.78 µM (active)
Oc1ccccc1-n1c(-c2ccccc2)ccc1-c1ccccc1 | inactive
COc1cc(CNCc2ccccn2)ccc1OCC(=O)NC1CCCCC1 | inactive
O=C(Nc1nc(-c2ccc(S(=O)(=O)N3CCOCC3)cc2)cs1)c1ccccc1 | 6.75 µM (active) and 7.57 µM (active)
Cc1nn(C)c(Cl)c1CN1CCCC(CO)(Cc2cccc(Cl)c2)C1 (stereo not drawn) | inactive
O=C1c2ccccc2C(=O)N1CCCc1cn(C[C@H]2CC[C@@H]([C@@H]3CC[C@H](Cn4cc(CCCN5C(=O)c6ccccc6C5=O)nn4)O3)O2)nn1 | inactive
O=C(/C=C/c1cccc([N+](=O)[O-])c1)Nc1cccc(NC(=O)c2cccs2)c1 | inactive
COc1ccc(S(=O)(=O)N2CCCCC2)cc1NC(=O)c1[nH]c(C)c(C(C)=O)c1C | inactive
COc1cc(C)c(/C=C/C(C)=C/C=C/C(C)=C/C(=O)O)c(C)c1C | inactive
O=C(Nc1nc(-c2ccccn2)cs1)c1cccc(S(=O)(=O)N2CCOCC2)c1 | 1.69 µM (active)
O=C(NCc1ccccc1)c1ccc2nc(-c3ccco3)c(-c3ccco3)nc2c1 | 16.9 µM (active)
COc1ccc(N2CCN(C(c3cccs3)C(C)NC(=O)c3ccc4c(c3)OCO4)CC2)cc1 (stereo not drawn) | inactive
Cc1cc(C(=O)c2ccccc2)cc(C)c1O | inactive
CCc1ccc(-c2csc(NC(=O)C3CC(=O)N(c4ccc5c(c4)OCCO5)C3)n2)cc1 (stereo not drawn) | inactive
Cc1ccc(NC(=O)CSc2cccc3cccnc23)c(C)c1 | 9.53 µM (active)
COc1ccc(N)cc1-n1c(C)ccc1C | inactive
CC(C)CCNC(=O)c1onc(CSc2ccncc2)c1C(=O)NCCC(C)C | inactive
COc1ccc(Nc2cc3n(c(=O)n2)CCc2cc(OC)c(OC)cc2-3)c(C)c1 | 12 µM (active)
c1ccc(-c2ccc(C3=Nn4c(nnc4-c4cc(-c5ccccc5)n[nH]4)SC3)cc2)cc1 | inactive
COc1ccccc1Nc1nc(-c2ccc3c(c2)NC(=O)CO3)cs1 | inactive
OC(c1ccc(Cl)cc1)c1nccc2ccccc12 (stereo not drawn) | inactive

Structure (SMILES) | Potency
COc1ccc(C(=O)Nc2ccc3c(c2)CCCN3C(=O)c2cccs2)c(OC)c1 | 7.57 µM (active)
COc1ccc(-c2nnc(NC(=O)c3ccc(S(=O)(=O)N(C)CC4CCCO4)cc3)o2)c(OC)c1 (stereo not drawn) | 16.9 µM (active)
N/C(=N\OC(=O)c1ccc2ccccc2c1)c1ccncc1 | inactive
O=C(c1ccc2c(=O)n3c(nc2c1)CCCCC3)N1CCN(c2cccc(Cl)c2)CC1 | 16.9 µM (active)
CCn1cc(C(=O)OCC(=O)c2cc(C)n(-c3ccccc3F)c2C)c(=O)c2ccc(C)nc21 | 16.9 µM (active)
CCCCc1cc(=O)oc2cc(OCC(=O)N3CCC(C(=O)O)(c4ccccc4)CC3)ccc12 | inactive
CCN(CC)c1ccc(/C=C2\CCC(/C=C(\C#N)C(=O)Nc3ccccc3F)=C2N2CCOCC2)cc1 | 23.9 µM (active)
COc1ccc(CCn2c(=N)c(C(=O)NCc3ccco3)cc3c(=O)n4ccccc4nc32)cc1OC | 9.53 µM (active)
Cc1[nH]n(-c2cccc3ccccc23)c(=O)c1C=Nc1ccc2[nH]c(=O)[nH]c2c1 | 7.57 µM (active)
CC(NC(=O)c1cc2c(s1)CS(=O)(=O)C2)c1ccccc1 (stereo not drawn) | inactive
COc1ccc2cc(C(=O)N3CCN(c4ccc(F)cc4)CC3)[nH]c2c1 | inactive
COc1ccc(-c2nc(N)ncc2-c2csc(C)n2)c(O)c1 | inactive
COCc1cc(O)c(O)c(O)c1-c1c(COC)cc(O)c(O)c1O | inactive
Cn1c(N)c(C(=O)CSc2nnc(NC3CCCCC3)s2)c(=O)n(C)c1=O | inactive
CCc1c(C)nc(Nc2nc(C)c3ccc(OC)cc3n2)[nH]c1=O | 3.38 µM (active)
CC(=O)Nc1ccc2nc(C3CC3)n(Cc3ccc(Cl)cc3)c(=O)c2c1 | inactive
CC(=O)Oc1ccc(C(=O)OCC(=O)c2c(N)n(C)c(=O)n(C)c2=O)cc1OC(C)=O | 6.01 µM (active)
CN(C)c1ccc(-c2ccnc3c2CC(C)(C(=O)NCCC(F)(F)F)O3)cc1 (stereo not drawn) | inactive
Cc1ccc(C2CC(c3ccc(Br)cc3)=NN2C(=O)CSC2=NN3CCCC(=O)N=C3S2)cc1 (stereo not drawn) | inactive
Cc1cc(C)c2nc(SCC(=O)N(C)C3CCS(=O)(=O)C3)cc(C)c2c1 (stereo not drawn) | inactive
Cc1cccc(NC2=C(NCCO)C(=O)c3ccccc3C2=O)c1 | 12 µM (active)
Cc1cc(C)cc(COc2ccc3c(C)c(CC(=O)O)c(=O)oc3c2C)c1 | inactive
CCCC(=O)NC(=S)Nc1sc2c(c1C(N)=O)CCC2 | inactive
O=C(O)c1ccc(-c2ccc(/C=c3/sc4nc5ccccc5n4c3=O)o2)cc1Cl | 4.26 µM (active)
Cc1ccc(C(O)c2ncc(-c3ccc4ccccc4c3)[nH]2)cc1F (stereo not drawn) | inactive

Structure (SMILES) | Potency
COc1cc(/C=C2/C=Cc3ccccc32)ccc1N(C)C | 8.49 µM (active)
NC(N)=Nc1nc2cc([N+](=O)[O-])ccc2o1 | inactive
CSc1nc(NCCOCCO)c2sc3nc(-c4ccco4)c4c(c3c2n1)CCC4 | 5.36 µM (active)
Cc1ccc(/C=C/C(=O)Nc2ccc(N(C)C)cc2)o1 | 15.1 µM (active)
CCN(CC)c1ccc(NC(=S)NC(=O)c2cccs2)cc1 | 10.7 µM (active)
COc1cc(OC)c(OC)cc1CCC(C)NCCC(c1ccccc1)c1ccccc1 (stereo not drawn) | 13.5 µM (active)
COc1ccc(/C=C/C(=O)Nc2cccc(S(=O)(=O)N3CCOCC3)c2)cc1OC | 15.1 µM (active)
O=[N+]([O-])c1ccccc1/C=C\C=N\N1CCN(c2ccccc2)CC1 | inactive
O=C(Nc1ccccc1Cl)N1CCN(c2ccc3nnc(-c4ccccc4)n3n2)CC1 | 5.36 µM (active)
Cc1ccc(SCc2nc(N)nc(Nc3ccccc3C)n2)cc1C | inactive
CN(C)c1ccc(/C=C/c2ccnc3ccc(-c4ccccc4)cc23)cc1 | 12 µM (active)
CCSc1nnc(-c2ccc(S(=O)(=O)N3CCOCC3)cc2)n1C | inactive
CC(C)(C)NC(=O)c1cccc(NC(=O)c2ccc(NC(=O)c3ccco3)cc2)c1 | inactive
O=c1c2ccccc2c(C=Nc2cccc(S(=O)(=O)NC3=NCCCCC3)c2)c(O)n1Cc1ccccc1 | inactive
CN(C)c1ccc(Sc2ccc3nc(N)nc(N)c3c2)cc1 | 6.75 µM (active)
CCOC(=O)CN1C(=O)/C(=C2\SC(=S)N(NC(=O)c3cccnc3)C2=O)c2ccccc21 | 13.5 µM (active)
O=C(/C=C/c1ccccc1)Oc1cccc2cccnc12 | 2.39 µM (active)
O=C(N[C@@H]1CC[C@H](CCn2cc(-c3ccccn3)nn2)O[C@@H]1CO)c1ccncc1 | 12 µM (active)
O=c1cc2oc3cc(O)c(O)cc3c(-c3ccccc3[N+](=O)[O-])c-2cc1O | 9.53 µM (active)
O=C(O)c1c2c(nc3ccc(S(=O)(=O)N4CCC(C(=O)NC5CCCC5)CC4)cc13)CCCCC2 | inactive
CCc1nc2ccc(C(=O)NCCCN(C)C)cn2c1N(C)Cc1ccc(OC)cc1 | inactive
CCN(Cc1cccc(S(=O)(=O)O)c1)c1ccc(C(=C2C=CC(=[N+](CC)Cc3cccc(S(=O)(=O)O)c3)C=C2)c2ccccc2S(=O)(=O)[O-])cc1 | 12 µM (active)
CC(=O)c1cccc(-c2cnc3c(NC=O)cc(-c4ccc(N(C)C)cc4)cn23)c1 | inactive
